The list is not random: actives were taken first. Their share in the collection is about 3.8%.
PfM18AAP inh: PfM18AAP inhibitors, malaria aminopeptidase, primary screen, biochemical, QFRET, recombinant enzyme | H-Glu-NHMec fluorogenic cleavage | inhibition, % at 7.35 µM | 1.2% of 290,000 active | AID 1822, 2009;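 active = inhibition above the campaign mean inhibition over all tested compounds plus 3 SD, cut at about 28% in these data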;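 also: 0% = plate median of test compound wells and 100% = 2 mM ZnCl2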
Pemphigus Ab inh: inhibitors of pemphigus antibody binding to DSG3, primary screen, biochemical, bead-based, flow cytometry, scFv-GFP; Desmoglein-3 (Homo sapiens), P32926; DSG3-coupled beads, scFv-anti-DSG3-GFP binding; hits give low values; binding (percent of control), % at 10 µM; 0.48% of 310,000 active;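 active = binding more than 3 SD below its plate's average and above zero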;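 also: hits lower antibody fragment binding to DSG3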
pPAFAH inh: pPAFAH enzyme inhibitors, primary screen, biochemical, fluorescence polarization, human. recombinant pPAFAH, FP-rhodamine probe fluorescence polarization. Platelet-activating factor acetylhydrolase (Homo sapiens), Q13093. AID 463082, 2010. inhibition, % at 3.39 µM. 1.5% of 330,000 active;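 active = inhibition above the mean inhibition across the screen plus 3 SD, cut at about 25% in these data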;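 also: inhibitors block binding of the rhodamine activity-based probe so polarization drops; 0% = enzyme with DMSO and 100% = wells lacking pPAFAH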
Target sequence (Q13093 whole entry, looked up): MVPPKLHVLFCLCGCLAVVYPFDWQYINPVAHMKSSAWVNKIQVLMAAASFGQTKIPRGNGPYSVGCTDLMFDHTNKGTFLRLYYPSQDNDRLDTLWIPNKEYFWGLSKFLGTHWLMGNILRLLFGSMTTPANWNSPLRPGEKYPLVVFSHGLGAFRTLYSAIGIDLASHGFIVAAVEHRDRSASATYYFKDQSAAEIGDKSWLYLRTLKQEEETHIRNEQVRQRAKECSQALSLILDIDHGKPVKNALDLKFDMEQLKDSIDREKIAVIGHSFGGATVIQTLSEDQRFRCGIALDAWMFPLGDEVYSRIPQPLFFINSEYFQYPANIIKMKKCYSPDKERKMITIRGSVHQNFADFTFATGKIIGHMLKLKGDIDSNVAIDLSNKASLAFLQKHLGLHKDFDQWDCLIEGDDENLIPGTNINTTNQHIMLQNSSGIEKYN
PAFAH1B2 FP inh: PAFAH1B2 enzyme inhibitors, primary screen, biochemical, fluorescence polarization, human | Platelet-activating factor acetylhydrolase IB subunit alpha2 (Homo sapiens), P68402 | recombinant PAFAH1B2, FP-rhodamine activity probe | inhibition, % at 3.39 µM | 1.2% of 340,000 active | AID 492953, 2010;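 active = inhibition above the mean of all tested compounds plus 3 SD, cut at about 24% in these data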;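 also: 0% = enzyme with DMSO and 100% = wells lacking PAFAH1B2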
PAFAH2 inh: PAFAH2 enzyme inhibitors, primary screen, biochemical, fluorescence polarization, human; Platelet-activating factor acetylhydrolase 2, cytoplasmic (Homo sapiens), Q99487; recombinant PAFAH2, FP-rhodamine activity probe; inhibition, % at 3.39 µM; 0.99% of 340,000 active; AID 492956, 2010;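 active = inhibition above the mean over all tested compounds plus 3 SD, cut at about 30% in these data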;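 also: inhibitors block probe labeling of enzyme so polarization drops; 0% = enzyme with DMSO and 100% = wells lacking PAFAH2 protein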
PAFAH1B3 FP inh: PAFAH1B3 enzyme inhibitors, primary screen, biochemical, fluorescence polarization, human; inhibition, % at 3.39 µM; AID 492972, 2010; 0.28% of 340,000 active; recombinant PAFAH1B3, FP-rhodamine probe; Platelet-activating factor acetylhydrolase IB subunit alpha1 (Homo sapiens), Q15102;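 active = inhibition above the screen-wide average of all tested compounds plus 3 SD, cut at about 25% in these data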;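 also: 0% = enzyme with DMSO only and 100% = wells lacking PAFAH1B3 protein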
Target sequence (Q15102 whole entry, looked up): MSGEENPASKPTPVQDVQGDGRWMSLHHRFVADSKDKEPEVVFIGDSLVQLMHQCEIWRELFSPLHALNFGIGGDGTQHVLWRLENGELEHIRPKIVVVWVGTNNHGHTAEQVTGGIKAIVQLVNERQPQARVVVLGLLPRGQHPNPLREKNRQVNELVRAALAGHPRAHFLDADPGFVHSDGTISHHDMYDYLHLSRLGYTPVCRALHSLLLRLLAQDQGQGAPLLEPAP
Numbers without * were called inactive.

What do the screens show for `CCOC(=O)c1[nH]c2c(c1-c1ccccc1)C(=O)CC(c1ccc(OCC)cc1)C2` (stereo unspecified)?
PfM18AAP inh: -4.5; Pemphigus Ab inh: -0.8*; pPAFAH inh: 3.1; PAFAH1B2 FP inh: -6.2; PAFAH2 inh: 2.4; PAFAH1B3 FP inh: 10.5

How did CCc1cc(-c2nnn(-c3cc(C(C)C)ccc3C)c2CC)ccc1-c1cn(CCc2c[nH]c3ccccc23)nn1 do in these assays?
Pemphigus Ab inh: 104.7

Results for CCn1nc(NS(=O)(=O)c2ccccc2[N+](=O)[O-])c2cc3cccc(C)c3nc21 ?
PfM18AAP inh: 5.6; Pemphigus Ab inh: 104.8; pPAFAH inh: 17.1; PAFAH1B2 FP inh: 6.7; PAFAH2 inh: 10.2; PAFAH1B3 FP inh: 8.1

How did O=C(O)CN1C(=O)C(=O)N(Cc2ccc(Cl)cc2Cl)C1=O do in these assays?
PfM18AAP inh: -2.7; Pemphigus Ab inh: 100.9; pPAFAH inh: 5.5; PAFAH1B2 FP inh: 25.2*; PAFAH2 inh: -2.5; PAFAH1B3 FP inh: 4.9

Results for O=C(COC(=O)/C=C/c1ccc(Cl)cc1Cl)NCCC1=CCCCC1 ?
PfM18AAP inh: 3.9; Pemphigus Ab inh: 98.0; pPAFAH inh: 4.8; PAFAH1B2 FP inh: 0.8; PAFAH2 inh: -3.6; PAFAH1B3 FP inh: 3.0

Results for Fc1ccccc1NC(=S)NNc1ncc(C(F)(F)F)cc1Cl ?
PfM18AAP inh: 28.1*; Pemphigus Ab inh: 69.4; pPAFAH inh: 4.2; PAFAH1B2 FP inh: -0.6; PAFAH2 inh: 2.6; PAFAH1B3 FP inh: 11.2

Results for CC(=O)Nc1cccc(NC(=O)CSc2ccc(C(F)(F)F)cc2[N+](=O)[O-])c1 ?
PfM18AAP inh: -13.5; Pemphigus Ab inh: 84.2*; pPAFAH inh: 0.8; PAFAH1B2 FP inh: -0.1; PAFAH2 inh: -8.0; PAFAH1B3 FP inh: 5.6

How did CN1CCc2nc3sc(C(=O)NCc4ccccc4)c(N)c3cc2C1 do in these assays?
PfM18AAP inh: 29.2*; Pemphigus Ab inh: 98.5; pPAFAH inh: 11.0; PAFAH1B2 FP inh: 5.2; PAFAH2 inh: 5.8; PAFAH1B3 FP inh: 2.7

What do the screens show for `Cc1ccc(C)c(NC(=O)C(=O)NCC2CCCN2S(=O)(=O)c2cccs2)c1` (stereo unspecified)?
Pemphigus Ab inh: 109.2; pPAFAH inh: 8.4; PAFAH1B2 FP inh: 0.8; PAFAH2 inh: -5.3; PAFAH1B3 FP inh: 4.3

How did O=C(Nc1ccc(Nc2ccncc2)cc1)c1ccc(Nc2ccnc3ccc([N+](=O)[O-])cc23)cc1 do in these assays?
PfM18AAP inh: -5.8; Pemphigus Ab inh: 59.9*; PAFAH1B2 FP inh: 8.5; PAFAH2 inh: 21.2; PAFAH1B3 FP inh: 13.2

How did COc1cc([N+](=O)[O-])ccc1NC(=O)COC(=O)C=C(C)C do in these assays?
PfM18AAP inh: 9.2; Pemphigus Ab inh: 104.5; pPAFAH inh: -1.8; PAFAH1B2 FP inh: -5.0; PAFAH2 inh: -1.5; PAFAH1B3 FP inh: 5.3

Results for COc1cc(CNC(=O)CCCCCCC(C)C)ccc1O ?
Pemphigus Ab inh: 97.1; pPAFAH inh: 25.8*; PAFAH1B2 FP inh: 3.3; PAFAH2 inh: 2.8; PAFAH1B3 FP inh: 5.9

What do the screens show for `CC(C)(C)OC(=O)NCCCCCNC(=O)c1[nH]cnc1C(=O)Nc1ccon1`?
Pemphigus Ab inh: 94.6; pPAFAH inh: -0.5; PAFAH1B2 FP inh: 7.7; PAFAH2 inh: -1.8; PAFAH1B3 FP inh: 14.7

Results for O=C1c2cccnc2-c2ncccc21 ?
PfM18AAP inh: -3.8; Pemphigus Ab inh: 105.9; pPAFAH inh: 3.8; PAFAH1B2 FP inh: 3.3; PAFAH2 inh: 0.4; PAFAH1B3 FP inh: 0.4

How did COc1ccc(OC)c(Nc2nc(-c3sc(NC(=O)C(C)(C)C)nc3C)cs2)c1 do in these assays?
PfM18AAP inh: -0.2; Pemphigus Ab inh: 105.1; pPAFAH inh: 30.5*; PAFAH1B2 FP inh: 3.4; PAFAH2 inh: 15.0; PAFAH1B3 FP inh: 5.5

What do the screens show for `CCN(c1ccccc1)S(=O)(=O)c1ccc(OC)c(NS(=O)(=O)c2cccs2)c1`?
PfM18AAP inh: -13.1; Pemphigus Ab inh: 101.5; pPAFAH inh: 10.2; PAFAH1B2 FP inh: 29.9*; PAFAH2 inh: 3.9; PAFAH1B3 FP inh: 0.4

Results for CN(c1cccc(NC(=O)c2ccc(Cl)c(S(=O)(=O)N3CCOCC3)c2)c1)S(C)(=O)=O ?
PfM18AAP inh: 1.3; Pemphigus Ab inh: 113.7; PAFAH1B2 FP inh: -1.9; PAFAH2 inh: -0.3; PAFAH1B3 FP inh: 11.3

How did CCN(CC)c1ccc(NC(=O)COC(=O)c2cccs2)cc1 do in these assays?
PfM18AAP inh: 8.8; Pemphigus Ab inh: 99.2; pPAFAH inh: 12.3; PAFAH1B2 FP inh: 6.0; PAFAH2 inh: 25.8; PAFAH1B3 FP inh: 8.9

Results for COc1ccc(OC)c(CCNC(=O)c2ccc(CS(=O)(=O)c3ccc(Br)cc3)o2)c1 ?
PfM18AAP inh: -2.6; Pemphigus Ab inh: 91.1; pPAFAH inh: 2.9; PAFAH1B2 FP inh: 27.1*; PAFAH2 inh: 7.4; PAFAH1B3 FP inh: 7.2

Results for CCn1c(-c2c(Cl)c(C)nn2C)n[nH]c1=S ?
PfM18AAP inh: 31.6*; Pemphigus Ab inh: 103.4; pPAFAH inh: 5.0; PAFAH1B2 FP inh: -2.7; PAFAH2 inh: 6.8; PAFAH1B3 FP inh: 9.9

Results for CCOC(=O)CC1(NC(=O)c2cc(COc3cccc(OC)c3)on2)CCCCC1 ?
PfM18AAP inh: 1.5; Pemphigus Ab inh: 81.3*; pPAFAH inh: 1.6; PAFAH1B2 FP inh: 7.7; PAFAH2 inh: 0.5; PAFAH1B3 FP inh: 6.8

What do the screens show for `CCOc1ccc(/C=C/C(=O)OCC(=O)Nc2cccc(S(=O)(=O)N3CCCC3)c2)cc1`?
Pemphigus Ab inh: 112.8; pPAFAH inh: -2.9; PAFAH1B2 FP inh: -1.6; PAFAH2 inh: 24.7; PAFAH1B3 FP inh: -5.3

How did CCCCN1C(=O)C(CC(=O)NCCc2ccccn2)CC(C(=O)N2CCOCC2)=C1C (stereo unspecified) do in these assays?
Pemphigus Ab inh: 105.3

How did CCOc1ccc(NC(=O)CN(C)C(=O)CN2C(=O)NC3(CCCC3)C2=O)cc1OCC do in these assays?
Pemphigus Ab inh: 93.4; pPAFAH inh: 25.7*; PAFAH1B2 FP inh: -1.4; PAFAH2 inh: 1.8; PAFAH1B3 FP inh: 10.8

How did O=C(O)C(c1ccccc1)N1C(=O)/C(=C\c2ccc(-c3ccccc3Cl)o2)SC1=S (stereo unspecified) do in these assays?
PfM18AAP inh: 9.8; Pemphigus Ab inh: 105.7; pPAFAH inh: 62.8*; PAFAH1B2 FP inh: 7.9; PAFAH2 inh: 45.4*; PAFAH1B3 FP inh: 1.9

Results for Cc1ccnc(NC(=O)COc2c(C)cc(C)cc2[N+](=O)[O-])c1 ?
PfM18AAP inh: 2.3; Pemphigus Ab inh: 98.8; pPAFAH inh: -5.2; PAFAH1B2 FP inh: 3.9; PAFAH2 inh: 5.3; PAFAH1B3 FP inh: 10.2

Results for CC(C)CSc1nc2c(=O)[nH][nH]c(=O)c2n1Cc1ccccc1 ?
PfM18AAP inh: -2.0; Pemphigus Ab inh: 100.5; pPAFAH inh: 29.6*; PAFAH1B2 FP inh: 18.6; PAFAH2 inh: 1.3; PAFAH1B3 FP inh: 8.9

Results for CCCCCC/C(C)=C1/SC(=S)NC1=O ?
PfM18AAP inh: -2.2; Pemphigus Ab inh: 120.4; pPAFAH inh: 2.8; PAFAH1B2 FP inh: 21.4; PAFAH2 inh: -3.9; PAFAH1B3 FP inh: 5.2

Results for COc1cc(C)c(/C=C/C(C)=C/C=C/C(C)=C/C(=O)O)c(C)c1C ?
Pemphigus Ab inh: 99.6; pPAFAH inh: 29.0*; PAFAH1B2 FP inh: 1.1; PAFAH2 inh: 17.4; PAFAH1B3 FP inh: 3.3

What do the screens show for `CC1CC1C(=O)OCC(=O)Nc1ccc2[nH]c(=O)[nH]c2c1` (stereo unspecified)?
PfM18AAP inh: 1.2; Pemphigus Ab inh: 92.1; pPAFAH inh: 7.5; PAFAH1B2 FP inh: 0.3; PAFAH2 inh: -12.2; PAFAH1B3 FP inh: 4.5

What do the screens show for `COc1ccc(C(CNC(=O)C(CCSC)NC(=O)c2ccccc2OC)N2CCCCC2)cc1` (stereo unspecified)?
PfM18AAP inh: -6.9; Pemphigus Ab inh: 115.6; pPAFAH inh: 3.4; PAFAH1B2 FP inh: 0.5; PAFAH2 inh: -2.7; PAFAH1B3 FP inh: 0.0
